Vaccinia mCherry – vaccinia inhibition (mCherry reporter); Vaccinia virus mCherry reporter infection, fluorescence; Potency, µM (titrated, usually from 36.5 µM), usual class: inhibitors; 0.63% of 310,000 active; AID 720579; calls by dose curve; tested in A549 cells; further: nearly all actives have a fitted effect of over 35% in size
Vaccinia Venus – inhibitors of vaccinia virus (Venus reporter). 0.46% of 330,000 active. Potency, µM (titrated, usually from 36.5 µM), hits mostly inhibitors. Vaccinia virus Venus reporter expression, fluorescence; calls by dose curve; tested in A549 cells; further: nearly all actives have a fitted effect of over 30% in size
NS1 inh – influenza NS1 inhibition | Potency, µM (titrated, usually from 46.1 µM) | 0.4% of 270,000 active; calls by dose curve; further: actives are rising curves; nearly all actives have a fitted effect of over 50% in size
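In this qHTS, NS1 from influenza A is expressed in budding yeast, where it slows growth. Cells are switched from glucose to 2% galactose medium (pH 6.0, -URA), treated with compound, and growth recovery is read at OD600.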
Pf growth 96h – P. falciparum growth inhibition at 96 hours. Potency, µM (doses to about 28.7 µM), most hits filed as inhibitors. P. falciparum luciferase reporter growth, 96 h. 6.9% of 320,000 active
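P. falciparum expressing integrated firefly luciferase, in erythrocytes at 2% hematocrit, 0.05% parasitemia, incubated with compounds 96 h at 37 C, 5% CO2. Growth inhibition read as loss of luminescence; two-generation exposure targets delayed-death apicoplast inhibitors.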
Pf growth 48h – inhibits P. falciparum growth in the first generation, 48 h; P. falciparum luciferase growth in erythrocytes, 48 h; Potency, µM (top dose mostly 28.7 µM), usual class: inhibitors; 5.9% of 310,000 active; AID 504832
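Compounds are pin-transferred into medium, infected erythrocytes (2% hematocrit, 0.1% parasitemia final) are added, and plates sit one parasite generation at 37 C in 5% CO2. Detection reagent is then added and luminescence measured.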
HCV inhibitor – blocks hepatitis C virus. Huh7.5.1 HCVcc-Cre infection, luciferase reporter, 44 h. Potency, µM (series often up to 41.8 µM), actives largely listed as inhibitors. 3.4% of 340,000 active. AID 651820
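Antiviral activity was scored by luciferase reporter output from cells infected with HCVcc-Cre (~0.5 moi) in presence of compound, 44 h infection period, cells seeded 1,000/well 4 h prior.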
Large screens that a line does not name were inactive. Shown are actives, neighbours in structure and some others; about 11% of the full set was active somewhere. Unless noted, the call rests on the fitted dose curve; in most records, active means well fitted inhibition curve with a large enough effect; inconclusive means small, poorly fitted or top-dose-only effect, or another doubt; inactive means no such curve, though single readings can be large or run the other way.

Cc1cc(C(=O)O)ccc1N=Cc1c(O)ccc2ccccc12	Pf growth 96h 12µM
Fc1cccc2sc(Nc3nc4cc5c(cc4s3)OCO5)nc12	Vaccinia mCherry inconclusive
Clc1ccc(CNc2ccc(N3CCN(Cc4ccccc4)CC3)cc2)cc1	Pf growth 96h 9.28µM, HCV inhibitor 10µM
CCNC(=S)N/N=C/c1c(C)nn(-c2cccc(Cl)c2)c1Cl	Vaccinia Venus inconclusive, Pf growth 48h inconclusive, HCV inhibitor inconclusive
Cc1ccc(S(=O)(=O)N2CCN(c3ccc(C(F)(F)F)cc3[N+](=O)[O-])CC2)cc1	Vaccinia Venus inconclusive, NS1 inh inconclusive, Pf growth 48h inconclusive, HCV inhibitor inconclusive
Cc1ccc(-n2ncc3c(Nc4ccccc4C)ncnc32)cc1	none (no result: NS1 inh, Pf growth 96h, Pf growth 48h, HCV inhibitor)
Cc1nc(N2CCN(Cc3ccccc3)CC2)[nH]c(=O)c1C	Pf growth 96h 2.6µM (no result: Vaccinia mCherry, Vaccinia Venus)
COc1ccc(/C=N\NC(=O)c2ccccc2OC)cc1COc1c(F)c(F)c(F)c(F)c1F	Pf growth 96h inconclusive, HCV inhibitor inconclusive
COCCCNC(=O)CNC(=O)c1nn(-c2ccc(OC)cc2OC)c(=O)c2ccccc12	Pf growth 96h inconclusive (no result: Vaccinia mCherry, Vaccinia Venus, Pf growth 48h)
Cc1ccc(C(=O)N2CCC(C(=O)c3c(C)cc(C)cc3C)CC2)cc1	Pf growth 96h inconclusive, Pf growth 48h inconclusive, HCV inhibitor 11µM (no result: Vaccinia mCherry, Vaccinia Venus)
Cc1cccc(N2CCN(C(=O)Cn3nc(C)n4cccc4c3=O)CC2C)c1 (configuration not stated)	none
COc1ccc2nc(NC(=O)c3cc(C)oc3C)sc2c1	HCV inhibitor inconclusive (no result: Vaccinia mCherry, Vaccinia Venus)
CCC(O)CNC(=O)NC(=C(Cl)Cl)c1ccc(C)c(F)c1 (configuration not stated)	Pf growth 48h inconclusive, HCV inhibitor 16µM (no result: Vaccinia mCherry, Vaccinia Venus)
CC1(C)Cc2c(cnn2-c2ccccc2)C(NC(=O)C2(C(N)=O)CC2)C1 (configuration not stated)	Pf growth 48h 9.3µM
CCCS(=O)(=O)n1nc(-c2ccc(OC)cc2OC)cc1N	NS1 inh inconclusive, Pf growth 96h inconclusive
Cc1ccc(-c2ccc(=O)n(CC(=O)N3CCN(c4cccc(C)c4)C(C)C3)n2)cc1 (configuration not stated)	Pf growth 96h 12µM, HCV inhibitor inconclusive
Oc1ccccc1N=Cc1c(O)ccc2ccccc12	Pf growth 96h 10µM, Pf growth 48h inconclusive
CCOC(=O)C1=C(C)Nc2ccccc2N/C1=N\S(=O)(=O)c1cccc(Cl)c1	Pf growth 48h inconclusive (no result: Vaccinia mCherry, Vaccinia Venus, NS1 inh)
Cc1ccc2c(c1)C(=O)N1[C@H]3c4cc(Cl)ccc4OC[C@@H]3[C@H](c3ccccc3)[C@]1(C)C(=O)N2	Vaccinia Venus inconclusive, HCV inhibitor inconclusive (no result: NS1 inh, Pf growth 96h, Pf growth 48h)
COc1ccc2nc(NC(=O)c3cc(S(=O)(=O)N4CCOCC4)ccc3C)sc2c1	Vaccinia Venus inconclusive, HCV inhibitor 22µM (no result: Vaccinia mCherry, Pf growth 96h)
COc1cc(CCN2C(=O)c3cccc4cccc(c34)C2=O)c(S(=O)(=O)N2CCC(C)CC2)cc1OC	Pf growth 96h inconclusive, Pf growth 48h 6.6µM
CCCCn1ccc(O)c(Cc2ccc(F)cc2)c1=O	Pf growth 48h inconclusive (no result: Vaccinia mCherry)
CCC(=O)Nc1c(C#N)c2nc3ccccc3nc2n1-c1ccccc1C	Pf growth 96h inconclusive
CCOc1ccc(N2C(N)=NC(N)=NC2(C)C)cc1	Vaccinia Venus inconclusive, Pf growth 48h 0.131µM
Cc1ccc(S(=O)(=O)c2c(N)n(CCCN(C)C)c3nc4ccccc4nc23)cc1	Pf growth 96h inconclusive, Pf growth 48h inconclusive, HCV inhibitor inconclusive (no result: Vaccinia mCherry, Vaccinia Venus)
CC(C)(C)NC(=O)c1ccc(Sc2ccccc2)c([N+](=O)[O-])c1	Pf growth 96h inconclusive, Pf growth 48h 10.4µM, HCV inhibitor inconclusive (no result: Vaccinia mCherry)
COc1cc(OC)c(C2C(C(=O)O)c3ccccc3C(=O)N2C)cc1OC (configuration not stated)	Pf growth 96h 14.7µM
Fc1ccc(CN2CCN(c3ccc(Cl)cc3)CC2)cc1	none (no result: NS1 inh)

Source: PubChem BioAssay (National Center for Advancing Translational Sciences (NCATS))
